Assay outcomes (PubChem BioAssay)
IDE cell inh: human IDE inhibitors in live cells, primary screen, fluorescence polarization, HEK cells, FAbetaB substrate; FAbetaB cleavage; inhibition, % at 5.59 µM; 320,000 compounds, 0.41% hits;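 active = percent inhibition above the average of all tested compounds plus 3 SD, set per screening campaign, cut at about 16% in these data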;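 also: IDE supplied by intact live HEK cells; FP after avidin binding of uncleaved biotin substrate so inhibition keeps polarization high; 0% = DMSO wells and 100% = 60 µM reference IDE inhibitor Ii1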
CHT allo act: CHT positive allosteric modulators, primary screen, cell-based, membrane potential dye, choline EC20; CHT-expressing cells; active compounds read high; LV-AA mutant CHT in HEK293 cells; 310,000 compounds, 0.49% hits; B-score at 10 µM;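 active = initial fluorescence not abnormally high and integrated response B-score, plate-corrected, over 3 SD above library mean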
IDE act: human IDE activators in live cells, primary screen, fluorescence polarization, HEK cells, FAbeta-B substrate; Insulin-degrading enzyme (Homo sapiens), P14735; FAbeta-B cleavage; 0% vehicle, 100% cell-free pure enzyme wells; activation, % at 5.96 µM; 340,000 compounds, 0.073% hits; AID 493087, 2011;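 active = activation above the mean of all tested compounds plus 3 SD, set per screening campaign, cut at about 17% in these data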
ANO1 activ: TMEM16A chloride channel activators or potentiators, primary screen, cell-based, HTS; AID 623877, 2012; 340,000 compounds, 0.3% hits; Anoctamin-1 (Mus musculus), Q8BHY3; HEK293 TMEM16A/YFP-H148Q/I152L, iodide quench fluorescence; active compounds read low; B-score at 10 µM;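 active = fluorescence-ratio B-score plate-corrected deviation score at least 3 library SD below zero, with starting fluorescence score within 5 deviations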;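 also: channel opened by trigger with iodide after compound preincubation; score built on the fluorescence ratio of max minus min over baseline; more negative score means more quench and so TMEM16A activation or potentiation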
ANO1 block: TMEM16A chloride channel inhibitors, primary screen, cell-based, HTS; Anoctamin-1 (Mus musculus), Q8BHY3; HEK293 TMEM16A/YFP iodide influx fluorescence, ionomycin; normalized B-score (activity score, 25-100; higher = stronger inhibition) at 10 µM; 310,000 compounds, 1.2% hits;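 active = ratio plate-corrected score three or more library SD toward inhibition, starting fluorescence score within five deviations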;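 also: score derived from kinetic fluorescence span divided by baseline fluorescence per well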
CHT block: inhibitors of human choline transporter CHT. CHT-expressing cells, membrane potential dye, choline response; active compounds read low. 310,000 compounds, 0.86% hits. High affinity choline transporter 1 (Homo sapiens), Q9GZV3. B-score at 10 µM;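 active = B-score over 3 SD under the library average, and starting fluorescence ratio not unusually high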;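 also: choline stimulus applied at its EC90 after an EC20 pre-addition; B-score computed on integrated fluorescence ratio after choline addition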
Active calls of the source: *; i = inactive; . = no result shown. This is a sample that favours compounds with a hit; in the whole collection about 2.7% have one here.

SMILES	IDE cell inh	CHT allo act	IDE act	ANO1 activ	ANO1 block	CHT block
COc1ccc(C(C)=O)cc1COC(=O)c1ccc(C)c(S(=O)(=O)N2CCOCC2)c1	-1	.	1	i	.	.
COc1cccc([C@@H]2CC=C(C(=O)O)[C@H](c3cccc(Cl)c3)N2S(=O)(=O)c2ccc(C)cc2)c1	3	i	-3	i	i	i
Cc1ccc2ncnc(NCCC(=O)O)c2c1	5	i	5	i	i	i
CCCCCCSc1cc(-c2nc3cnccn3c2NCCCC)ccc1OC	-1	.	20*	i	.	.
COc1ccc(C(=O)O)cc1S(=O)(=O)Nc1ccc(Oc2ccccc2)cc1	-4	.	1	i	.	.
COc1ccc(-c2[nH]ncc2CN2CCC(OCc3ccccc3)CC2)c(F)c1	0	i	7	i	i	i
CCOC(=O)Nc1cccc(NC(=O)c2ccccc2F)c1	-6	i	2	-10*	i	i
CN(Cc1cccs1)C(=O)CCCc1c[nH]c2ccccc12	3	i	2	-6.3*	i	i
CCN(CC)CCCNc1nc(SC)nc2sc3c(c12)CCN(C)C3	4	7.1*	.	.	i	i
O=C(NC1CCC1)C1CCC(=O)N(Cc2cccc(F)c2)C1 (configuration not stated)	.	i	2	-6.2*	i	i
NNC(=O)c1cccn(Cc2ccc(Cl)cc2Cl)c1=O	1	i	1	-7.2*	i	i
O=C(CNc1cccc(S(=O)(=O)N2CCCC2)c1)Nc1ccc(F)c(F)c1	-3	i	2	i	i	i
Cc1cc(C)cc(NC(=O)c2cccc(C(=O)Nc3cc(C)cc(C)c3)n2)c1	2	i	0	i	i	i
CC(C)(C)c1cc(-c2csc(Nc3ccccc3)[n+]2Cc2ccc(C(=O)O)cc2)cc(C(C)(C)C)c1O	7	i	5	i	100*	i
CC1CCN(Cc2c(C(=O)N/N=C/c3ccc(C(C)C)cc3)nnn2-c2nonc2N)CC1	0	6.4*	2	i	i	i
CCCc1nc(NCC2CCCO2)c2nnn(Cc3ccccc3)c2n1 (configuration not stated)	0	i	1	-4.9*	i	i
Cc1ccc(C)c(S(=O)(=O)N2CCN(c3nc(-c4cccnc4)nc4ccccc34)CC2)c1	-3	.	0	i	.	.
Cn1c(=O)c(NCCO)c2c3c(cccc31)C(=O)c1ccccc1-2	-34	i	54*	i	i	i
O=C(Nc1ccc(Br)cc1)C1CC(c2c(F)cccc2Cl)=NO1 (configuration not stated)	3	i	3	i	25*	i
Cc1ccc(N/C=C(\C#N)S(=O)(=O)c2ccccc2)cc1	3	i	18*	i	i	i
COc1ccccc1CNC(=O)[C@H](C)NC(=O)C1CCN(C(=O)[C@@H]2CCCN2C(=O)OC(C)(C)C)CC1	-1	i	8	i	i	i
CCn1cc(S(=O)(=O)Nc2cc(C(=O)OC)ccc2C)cn1	3	i	0	i	i	i
Cc1ccc(NC(=O)COC(=O)C2=NN(c3ccccc3)C(=O)CC2)c(Br)c1	-1	.	-1	i	.	.
COCCNC(=S)N(C)C1(c2ccccc2Cl)CCCCC1=O (configuration not stated)	0	i	17*	i	i	i
